Results filed as inconclusive are left out. Active and inactive are the calls of the source. How the source made its calls, unless noted: active means hit-call score of the fitted dose curve at least 0.9, where 1 is the maximum; inactive means score below 0.9.
Tests used:
[1] = CCTE_Shafer_MEA_dev_firing_rate_mean: CCTE's Neural Network Formation Assay for Mean Firing Rate, Shafer Lab (AID 2284031);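 further: curve fitted for loss of firing so AC50 reflects decreased mean firing rate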
Summary of the method: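 Primary rat cortical neurons on 48-well MEA plates, exposed from plating day 0 with dosing renewed on DIV 5 and 9. Mean well firing rate over active electrodes, recorded days 5, 7, 9, 12, summarised as trapezoidal AUC.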

[2] = CCTE_Shafer_MEA_dev_per_burst_spike_percent: CCTE's Neural Network Formation Assay for Percent of Spikes in a Burst, Shafer Lab (AID 2284032);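 further: fitted as a decrease in burst spike percentage below DMSO baseline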
Summary of the method: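 Rat primary cortical neurons on 16-electrode MEA wells, dosed from plating day 0 for 12 days with renewal on DIV 5 and 9; spikes-in-bursts percentage averaged over bursting electrodes, collapsed as AUC across days 5, 7, 9, 12; loss direction versus DMSO.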

[3] = CCTE_Shafer_MEA_dev_active_electrodes_number: CCTE's Neural Network Formation Assay for Number of Active Electrodes, Shafer Lab (AID 2284040; active means hit-call score of the fitted dose curve at least 0.9, where 1 is the maximum;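 further: potency for loss of active electrodes versus DMSO so lower counts are hits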)
Summary of the method: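 Primary rat cortical neurons on 16-electrode MEA wells, exposed from day 0 through day 12 with compound renewed at DIV 5 and 9 feeds. Active electrodes (mean firing ≥5 spikes/min) counted at DIV 5, 7, 9, 12; trapezoidal AUC across days, loss-of-signal versus DMSO.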

[4] = CCTE_Shafer_MEA_dev_burst_rate: CCTE's Neural Network Formation Assay for Burst Rate, Shafer Lab (AID 2284042);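 further: potency for loss of burst rate below DMSO control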
Summary of the method: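 Primary rat cortical neurons on PEI-coated 48-well MEA plates (laminin added with cells at plating) (16 electrodes/well), exposed from plating to day 12, dosing renewed at DIV 5 and 9. Burst rate averaged over active electrodes, recorded DIV 5, 7, 9, 12, summarized as AUC; loss versus DMSO.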

[5] = CCTE_Shafer_MEA_dev_bursting_electrodes_number: CCTE's Neural Network Formation Assay for Number of Bursting Electrodes, Shafer Lab (AID 2284043; active means hit-call score of the fitted dose curve at least 0.9, where 1 is the maximum;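 further: potency is for loss of bursting electrodes relative to DMSO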)
Summary of the method: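 Primary rat cortical neurons plated on 16-electrode MEA wells, exposed from day 0 with compound renewed at DIV 5 and 9. Electrodes bursting ≥1 burst per 2 min counted on days 5, 7, 9 and 12; trapezoidal AUC across days, fitted for loss versus DMSO.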

[6] = CCTE_Shafer_MEA_dev_per_burst_interspike_interval: CCTE's Neural Network Formation Assay for Burst Interspike Interval, Shafer Lab (AID 2284044);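 further: mean spike spacing inside bursts as AUC over recordings on days 5 7 9 12; potency for a decrease of within-burst interspike interval below DMSO level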
Summary of the method: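 Spontaneous activity of maturing rat cortical networks is recorded on DIV 5, 7, 9 and 12 under chronic compound exposure beginning at plating. Endpoint: burst interspike interval well-mean, collapsed into trapezoidal AUC and fitted in the negative direction relative to DMSO.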

[7] = CCTE_Shafer_MEA_dev_burst_duration_mean: CCTE's Neural Network Formation Assay for Mean Burst Duration, Shafer Lab (AID 2284045)
Summary of the method: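 Primary rat cortical neurons on 48-well 16-electrode MEA plates, exposed from day 0 with renewal at DIV 5 and 9; spontaneous activity recorded on days 5, 7, 9, 12. Well-mean burst duration across bursting electrodes, collapsed as trapezoidal AUC; DMSO baseline.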

[8] = CCTE_Shafer_MEA_dev_interburst_interval_mean: CCTE's Neural Network Formation Assay for Mean Interburst Interval, Shafer Lab (AID 2284046);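 further: well-mean interburst interval of bursting electrodes as AUC over four recording days; curve fitted for decrease in interburst interval relative to DMSO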
Summary of the method: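 Recordings on days 5, 7, 9 and 12 give well-mean interburst interval across actively bursting electrodes, summarized as area under the curve. Cultures: rat cortical neurons, continuous exposure from day 0, compound renewed at feeds; decrease analyzed versus DMSO.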

[9] = CCTE_Shafer_MEA_dev_inter_network_spike_interval_mean: CCTE's Neural Network Formation Assay for Mean Inter-network Spike Interval, Shafer Lab (AID 2284047)
Summary of the method: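 Primary rat cortical neurons on 16-electrode MEA wells, exposed from plating day 0 through DIV 12, compound renewed at DIV 5 and 9 media changes. Mean interval between network-spike peaks recorded DIV 5, 7, 9, 12; collapsed as trapezoidal AUC, fitted downward versus DMSO.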

[10] = CCTE_Shafer_MEA_dev_network_spike_number: CCTE's Neural Network Formation Assay for Number of Network Spikes, Shafer Lab (AID 2284048);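 further: fit as a loss of signal meaning fewer network spikes than DMSO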
Summary of the method: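 Primary rat cortical neurons on PEI/laminin 48-well MEA plates, dosed from plating day 0 for 12 days, renewed at DIV 5 and 9. Network spike counts recorded DIV 5, 7, 9, 12, collapsed as trapezoidal AUC; DMSO baseline.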

[11] = CCTE_Shafer_MEA_dev_network_spike_peak: CCTE's Neural Network Formation Assay for Mean Number of Electrodes in Network Spike, Shafer Lab (AID 2284049);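 further: fitted for loss of signal meaning fewer electrodes in network spikes than DMSO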
Summary of the method: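 Network-spike peak electrode count from recordings on days 5, 7, 9 and 12 was combined as trapezoidal area under the curve. Rat cortical cultures were treated continuously from plating, with compound renewed at each feed (DIV 5, 9); fits versus DMSO.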

[12] = CCTE_Shafer_MEA_dev_spike_duration_mean: CCTE's Neural Network Formation Assay for Mean Spike Duration, Shafer Lab (AID 2284051);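 further: mean network spike duration pooled as area under curve over DIV 5 to 12 recordings; potency for a decrease in mean network spike duration versus DMSO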
Summary of the method: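 Primary rat cortical neurons on 16-electrode MEA wells (PEI-coated, laminin in plating drop), exposed from plating through DIV 12 with compound renewed at DIV 5 and 9. Mean network-spike duration recorded DIV 5, 7, 9, 12; trapezoidal AUC across days, DMSO baseline.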

[13] = CCTE_Shafer_MEA_dev_per_network_spike_spike_number_mean: CCTE's Neural Network Formation Assay for Mean Number of Spikes in a Network Spike, Shafer Lab (AID 2284053);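 further: fitted as decrease in spikes per network spike relative to DMSO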
Summary of the method: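 Primary rat cortical neurons on 48-well, 16-electrode MEA plates were exposed from plating to DIV 12, with dosing renewed on DIV 5 and 9. Spikes per network spike (0.05 s peak window) were recorded on DIV 5, 7, 9 and 12 and collapsed as trapezoidal AUC versus DMSO.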

[14] = CCTE_Shafer_MEA_dev_per_network_spike_spike_percent: CCTE's Neural Network Formation Assay for Percent of Spikes in a Network Spike, Shafer Lab (AID 2284054)
Summary of the method: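 Rat primary cortical neurons were grown on 48-well MEA plates (16 electrodes/well), exposed from plating day 0 through day 12, with treatment renewed on DIV 5 and 9. Percent of spikes within 0.05 s network-spike peaks was measured, summarised as AUC across days 5, 7, 9, 12.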

[15] = CCTE_Shafer_MEA_dev_LDH: CCTE's Lactate Dehydrogenase Assay for Cytotoxicity in the Neural Network Formation Assay, Shafer Lab (AID 2284068; active means hit-call score of the fitted dose curve at least 0.9, where 1 is the maximum;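 further: exposure for twelve days from plating with re-dosing on DIV 5 and 9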)
Summary of the method: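 Primary rat cortical neurons were plated on PEI/laminin MEA plates and exposed from day 0 for twelve days, with compound renewed at DIV 5 and 9. Cytotoxicity was determined by spectrophotometric LDH assay relative to DMSO.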

[16] = CCTE_Shafer_MEA_dev_AB: CCTE's Alamar Blue Assay for Cytotoxicity in the Neural Network Formation Assay, Shafer Lab (AID 2284083; active means hit-call score of the fitted dose curve at least 0.9, where 1 is the maximum;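 further: twelve days of exposure from plating with re-dosing on DIV 5 and 9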)
Summary of the method: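 Primary rat cortical neurons on PEI-coated 48-well MEA plates, 1.5 x 10^5 cells/well in laminin drop; compound exposure from day 0 of plating for twelve days, renewed at medium changes on DIV 5 and 9. Viability read as resazurin reduction by fluorescence, relative to DMSO.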

[17] = CCTE_Shafer_MEA_dev_mutual_information_norm: CCTE's Neural Network Formation Assay for Mutual Information Normalization, Shafer Lab (AID 2284091);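 further: mutual information between electrodes summarised as area under curve across four recording days; potency is for a decrease in mutual information relative to DMSO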
Summary of the method: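 Primary rat cortical neurons on PEI-coated 48-well MEA plates, 1.5 x 10^5 cells/well, exposed from day 0 through day 12 with re-dosing at DIV 5 and 9. Mutual information between electrodes recorded days 5, 7, 9, 12; trapezoidal AUC, loss-of-signal fit versus DMSO.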

[18] = UKN2_HCS_IMR90_neural_migration: University of Konstanz (UKN) Leist Lab Neural Crest Cell Migration Assay in human induced IMR90 Pluripotent Stem Cells (UKN2) (AID 2284204); conditions: actives raise or lower the signal
Summary of the method: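 iPSC-derived IMR90 neural crest cells seeded around stoppers on PLO/laminin/fibronectin; migration started in N2-S medium with EGF/FGF, compounds added after 24 h for 24 h. Migration into cell-free area imaged after calcein-AM/Hoechst staining; bidirectional fit versus DMSO.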

[19] = IUF_NPC1b_proliferation_BrdU_72hr: Leibniz Research Institute for Environmental Medicine (IUF) 72-hour Neural Progenitor Cell Bromodeoxyuridine (BrdU) Proliferation Assay (NPC1b) (AID 2284207)
Summary of the method: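 BrdU luminescence ELISA quantified DNA synthesis over the last 16 h of a 72 h exposure, fitted against DMSO. Primary hNPC spheres from gestational week 16-19 cortex grown with EGF/FGF at 37C, pH 7.2-7.6.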

[20] = IUF_NPC1a_proliferation_area_72hr: Leibniz Research Institute for Environmental Medicine (IUF) 72-hour Neural Progenitor Cell Proliferation Area Assay (NPC1a) (AID 2284208)
Summary of the method: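 Measured in 3D suspension: each well held one primary hNPC sphere grown with EGF and FGF at pH 7.2-7.6. Compound stayed on for 72 h, then area was imaged; spheres lacking growth factors defined reduced proliferation.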

[21] = IUF_NPC1_viability_72hr: Viability Assessment at 72 hours in the Leibniz Research Institute for Environmental Medicine (IUF) Neural Progenitor Cell Proliferation Assay (NPC1) (AID 2284209)
Summary of the method: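 Single spheres (0.25-0.35 mm) of human fetal cortex-derived neural progenitor cells were grown in proliferation medium with EGF and FGF at 37C and 5% CO2. They were exposed for 72 h without renewal, and viability was read by alamar blue resorufin fluorescence.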

[22] = CCTE_Mundy_HCI_Cortical_Synap_Neur_Matur_NeuriteSpotCountPerNeuriteLength: CCTE's Synaptogenesis and Neurite Maturation Assay in rat cortical cells for Neurite Spot Count per Neurite Length, Mundy Lab (AID 2284210)
Summary of the method: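 Rat primary cortical cultures, AraC added at DIV 5 to suppress glia; chemical exposure from DIV 7 to DIV 12. Fixed cells stained for MAP2 and synaptophysin plus Hoechst; synaptophysin puncta per neurite length quantified by high-content imaging, relative to DMSO.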

[23] = CCTE_Mundy_HCI_Cortical_Synap_Neur_Matur_BPCount: CCTE's Synaptogenesis and Neurite Maturation Assay in rat cortical cells for Branch Point Count, Mundy Lab (AID 2284211)
Summary of the method: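 Rat primary cortical cultures, AraC added DIV 5; chemicals dosed DIV 7 through DIV 12. Fixed cells stained for MAP2, synaptophysin and Hoechst; neurite branch points counted by automated high-content imaging, fitted relative to DMSO.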

[24] = CCTE_Mundy_HCI_Cortical_NOG_NeuriteCount: CCTE's Neurite Outgrowth Assay in rat cortical cells for Neurite Count, Mundy Lab (AID 2284212);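 further: cells fixed about two days after chemical exposure began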
Summary of the method: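 Neurite number per cell from high-content imaging of betaIII-tubulin immunostaining, with Hoechst nuclear counterstain.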

Measured: AC50

BrC1CC(Br)CC(Br)CC(Br)CC(Br)CC(Br)C1 (centres undefined)
active: [1] 8.92 µM | [2] 4.4 µM | [3] 6.75 µM | [4] 4.73 µM | [5] 5.42 µM | [6] 8.48 µM | [8] 4.31 µM | [10] 8.72 µM | [11] 7.04 µM | [12] 3.57 µM | [13] 4.17 µM | [14] 6.85 µM | [15] 10.6 µM | [16] 12.6 µM | [17] 2.73 µM | [18] 5.5 µM | [19] 8.81 µM | [22] 3.49 µM | [23] 3.17 µM | [24] 8.41 µM
inactive: [7] | [9] | [20] | [21]

Source: PubChem BioAssay (EPA / NIEHS)
